Assay [1] in a line: qHTS profiling of the MIPE4 collection as inhibitors of Plasmodium falciparum (DD2) proliferation (AID 743345). To be noted: P. falciparum Dd2 in erythrocytes, SYBR Green DNA, 72 h; at 28.5 µM (top of the series) unless noted. The procedure, abridged:
(§1)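 Parasite DNA was quantified by SYBR Green I fluorescence (ex 485, em 535 nm) after overnight lysis in saponin/Triton buffer at room temperature. Cultures at 0.3% parasitemia and 2.5% hematocrit were first exposed to compound for 72 h at 37 C; signals were normalised to artemisinin (0.29 uM) and vehicle wells.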

Assay [2] in a line: qHTS profiling of the MIPE4 collection as inhibitors of Plasmodium falciparum (DD2) proliferation (Rep 2) (AID 743346). The settings on record: P. falciparum Dd2 in erythrocytes, SYBR Green DNA, 72 h; at 28.5 µM (top of the series) unless noted. In a few lines:
as §1

Assay [3] is described as follows: qHTS profiling of the MIPE4 collection as inhibitors of Plasmodium falciparum (HB3) proliferation (AID 743347).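 Also: plate controls were DMSO vehicle wells for no effect and artemisinin wells for full effect.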 To be noted: P. falciparum HB3 in erythrocytes, SYBR Green DNA, 72 h; at 28.5 µM (top of the series) unless noted. The procedure, abridged:
as §1

A short description of assay [4]: High-throughput drug toxicity screening in the BPDCN cell line Cal-1 (AID 1224825). To be noted: Cal-1 BPDCN cell viability, qHTS; at 45.8 µM (top of the series) unless noted. The procedure, abridged: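 CellTiter-Glo luminescence after 48 h compound exposure; percent activity scaled with DMSO as 100% and bortezomib (9.2 uM final) as 0%. Cal-1 cells seeded at 500/well in RPMI, 10% FBS, no phenol red.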

Assay [5] in a line: qHTS assay for measurement of the activity of small molecule inhibitors on Zika virus induced Caspase-3 activity in human iPSC derived neural progenitor cells (hNPCs) (AID 1224857; active = well fitted inhibition curve with a large enough effect; also: % of control where 0% means no effect; nearly all actives have a fitted effect of over 65% in size). The procedure, abridged: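 Values are percent inhibition of virus-induced caspase-3/7 signal, scaled between uninfected cells and ZIKV-infected cells. Infection used 2 FFU/cell for 6 h after 1 h compound exposure.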

A short description of assay [6]: qHTS assay for measurement of the activity of small molecule inhibitors on Zika virus induced Caspase-3 activity in human astrocytoma cells (AID 1224859; active = well fitted inhibition curve with a large enough effect;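 also: plate controls were ZIKV-infected untreated cells for no effect and uninfected cells for full effect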). The procedure, abridged: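 Compound added 1 h pre-infection; ZIKV 2 FFU/cell on SNB-19 cells, 6 h, 37 C/5% CO2. Caspase-Glo 3/7 luminescence; values as % inhibition of ZIKV-induced caspase activity.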
(qHTS replaces the single test concentration by a dilution series.)

Assay [7] can be described thus: qHTS Screen of the MIPE 4.0 Collection Against Ewings Sarcoma (RDES) (AID 1259252; active = well fitted inhibition curve with a large enough effect; also: nearly all actives have a fitted effect of over 35% in size; also: potency is read from the fitted curve at half-maximal effect). In a few lines: (§2)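 Dose series incubated 48 h with cells in RPMI plus 5% FBS, glutamine and penicillin/streptomycin; cell viability then quantified via CellTiter-Glo.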
The nature of assay [8]: qHTS Screen of the MIPE 4.0 Collection Against Ewings Sarcoma (TC32) (AID 1259256; active = well fitted inhibition curve with a large enough effect; also: nearly all actives have a fitted effect of over 45% in size; also: potency is read from the fitted curve at half-maximal effect). In a few lines: as §2
A short description of assay [9]: qHTS profiling of the MIPE4 collection as inhibitors of Plasmodium falciparum (3D7) proliferation (AID 743344).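 Also: scaled between DMSO vehicle wells and 0.29 µM artemisinin as full inhibition.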 The settings on record: P. falciparum 3D7 in erythrocytes, SYBR Green DNA fluorescence, 72 h; at 28.5 µM (top of the series) unless noted. The procedure, abridged:
as §1

The nature of assay [10]: qHTS Screen of the MIPE 4.0 Collection Against Ewings Sarcoma (TC71) (AID 1259253; active = well fitted inhibition curve with a large enough effect;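 also: 100% = DMSO-treated cells and 0% = medium-only wells without cells; nearly all actives have a fitted effect of over 40% in size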). The procedure, abridged:
as §2

Assay [11] can be described thus: qHTS Screen of the MIPE 4.0 Collection Against Ewings Sarcoma (EW8) (AID 1259255; active = well fitted inhibition curve with a large enough effect; also: nearly all actives have a fitted effect of over 35% in size; also: potency is read from the fitted curve at half-maximal effect;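 as to viability: 100% = DMSO-treated cells and 0% = medium-only wells without cells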). The procedure, abridged:
as §2

Records with an inconclusive call do not appear. The source made the active and inactive calls. Unless noted, no rule for the calls is given here.

From PubChem BioAssay (NCATS) come the findings set out here.

In assay [1], `Cc1cc(CS(=O)(=O)c2ccccc2)cc(OCc2ccc(CN3CCC[C@H]3CO)cc2)c1` yielded a parasite growth remaining, % of DMSO control (lower = more inhibition) of 30.3%. The compound further showed a parasite growth, % of control (lower = inhibition) in assay [2] of 18.8%. This compound also came in with a growth, % of control in assay [3] of 66.2%. In addition, the viability (% of control) in assay [4] came to 76.3%. Further, the Potency result in assay [5] and in [6] was “inactive” each time. For the same compound, the Potency in [7] and in assay [8] was 20.9 µM (active) each time.

`COC(=O)[C@H](c1ccccc1Cl)N1CCc2sccc2C1`: the parasite growth, % of DMSO control in assay [9] was 43.8%. In assay [1], the parasite growth remaining, % of DMSO control (lower = more inhibition) was 79%. The compound further showed a parasite growth, % of control (lower = inhibition) in assay [2] of 22.1%. In assay [3], this compound registered a growth, % of control of 24.3%. Besides, in [4], the viability (% of control) was determined as 91.3%. Moreover, the Potency entry in assay [5], in assay [6] and in [7] was “inactive” each time.

Compound `Cc1nc2c([nH]1)CCN(C(=O)c1ccc(NC(=O)c3ccccc3-c3ccccc3)cc1)c1ccccc1-2` yielded a parasite growth, % of DMSO control in assay [9] of 5.23%. In addition, the parasite growth remaining, % of DMSO control (lower = more inhibition) in [1] was found to be 8.18%. The compound further returned a parasite growth, % of control (lower = inhibition) in assay [2] of 13.3%. In assay [3], this compound had a growth, % of control of 9.61%. In addition, in [4], the viability (% of control) was found to be 55.1%. The Potency result in assay [5], in assay [6], in assay [7] and in assay [8] was “inactive” each time.

`CC1(C)[C@H]2CC[C@]3(C)[C@@H](C(=O)C=C4[C@@H]5C[C@@](C)(C(=O)O)CC[C@]5(C)CC[C@]43C)[C@@]2(C)CC[C@@H]1O` had a parasite growth, % of DMSO control in assay [9] of 93.2%. The parasite growth remaining, % of DMSO control (lower = more inhibition) in assay [1] was determined as 98.1%. For the same compound, the parasite growth, % of control (lower = inhibition) in [2] is 84.9%. In addition, the growth, % of control in assay [3] was 87.6%. In assay [4], the viability (% of control) came out at 111%. The Potency entry in assay [5], in [6], in assay [7], in assay [10] and in assay [11] was “inactive” throughout.

In the case of `CCOC(=O)N1c2ccc(C(F)(F)F)cc2[C@@H](N(Cc2cc(C(F)(F)F)cc(C(F)(F)F)c2)C(=O)OC)C[C@H]1CC`, the parasite growth, % of DMSO control in assay [9] worked out at 6.27%. Further, the parasite growth remaining, % of DMSO control (lower = more inhibition) in assay [1] is 7.82%. The parasite growth, % of control (lower = inhibition) in [2] amounted to 14.4%. In addition, the viability (% of control) in assay [4] turned out to be 91.9%. In addition, the Potency result in assay [5] and in assay [6] was “inactive” in each case. The Potency in [7] was 23.5 µM (active); in assay [11], 20.9 µM (active).

For `Cc1ccccc1C(C(=O)NC1CCCCC1)N(C(=O)CNc1ccc(C#N)cc1)c1cccc(F)c1` (centres undefined), the parasite growth, % of DMSO control in [9] was 145%. The compound also yielded a parasite growth remaining, % of DMSO control (lower = more inhibition) in assay [1] of 93.3%. Also, in [2], the parasite growth, % of control (lower = inhibition) came to 75.5%. In assay [3], the growth, % of control was 530%. Also, in assay [4], the viability (% of control) worked out at 128%. Moreover, the Potency entry in assay [5], in assay [6], in assay [7], in assay [11] and in assay [8] was “inactive” in each case.

In the case of `Cc1cc(OCCCS(C)(=O)=O)cc(C)c1-c1cccc(COc2ccc3c(c2)OC[C@H]3CC(=O)O)c1`, the parasite growth, % of DMSO control in assay [9] was determined as 52.2%. This compound came in with a parasite growth remaining, % of DMSO control (lower = more inhibition) in assay [1] of 34.3%. This compound also yielded a parasite growth, % of control (lower = inhibition) in assay [2] of 61.9%. Also, in assay [3], the growth, % of control was found to be 90.9%. For the same compound, the Potency entry in [6] and in assay [7] was “inactive” each time.

As to `OC[C@H]1O[C@@H](O[C@H]2[C@@H](O)[C@@](O)(CO)O[C@@H]2CO)[C@H](O)[C@@H](O)[C@@H]1O`, the parasite growth, % of DMSO control in assay [9] was 87.6%. Moreover, the parasite growth remaining, % of DMSO control (lower = more inhibition) in [1] turned out to be 72.5%. In assay [2], this compound returned a parasite growth, % of control (lower = inhibition) of 79.8%. The same compound registered a growth, % of control in assay [3] of 88%. For the same compound, the viability (% of control) in assay [4] is 96.1%. Also, the Potency result in assay [5], in [6], in [7], in assay [10] and in assay [11] was “inactive” in each case.
